# Assay results as given in the supplement of paper PMC6555819.
# Assays:
# Assay in all cases: PBM binding z-score (relative to random genomic background probes); higher = stronger binding; sequences stand for … in GC…GCGATTGACAGCGTAGAATGAAGG
# [1] = system: FXR:RXRa (NR concentration 270 nM, RXRa partner concentration 90 nM)
# How it was run: (§1)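 The probes on custom Agilent 4×180K protein-binding microarrays were double-stranded, with 34-nt variable regions bearing direct-repeat seeds, single-nucleotide variants, half-site ablations and random human genomic background sequences. Incubation lasted 1 h with ligand-free nuclear receptor dimers in PBS pH 7.4, 2% milk, 0.02% Triton X-100, 1 mM DTT, 0.2 mg/mL BSA and 0.4 mg/ml salmon testes DNA. Antibodies against each partner (one per run) detected bound dimers, and fluorescence scans were regression-normalized. Binding z-scores take the random background probes as reference.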
# [2] = system: LXRa:RXRa (NR concentration 270 nM, RXRa partner concentration 90 nM)
# How it was run: as §1
# [3] = system: LXRa homodimer (NR concentration 270 nM)
# How it was run: as §1
# [4] = system: LXRb:RXRa (NR concentration 270 nM, RXRa partner concentration 90 nM)
# How it was run: as §1
# [5] = system: LXRb homodimer (NR concentration 270 nM)
# How it was run: as §1
# [6] = system: PPARa:RXRa (NR concentration 270 nM, RXRa partner concentration 90 nM)
# How it was run: as §1
# [7] = system: PPARg:RXRa (NR concentration 180 nM, RXRa partner concentration 90 nM)
# How it was run: as §1
# [8] = system: PPARg:RXRa 270nM:90nM, anti-RXR (NR concentration 270 nM, RXRa partner concentration 90 nM)
# How it was run: as §1
# [9] = system: PPARg:RXRa 30nM:10nM, anti-RXR (NR concentration 30 nM, RXRa partner concentration 10 nM)
# How it was run: as §1
# [10] = system: PPARg:RXRa 90nM:30nM, anti-RXR (NR concentration 90 nM, RXRa partner concentration 30 nM)
# How it was run: as §1
Sequence,PBM binding z-score [1],PBM binding z-score [2],PBM binding z-score [3],PBM binding z-score [4],PBM binding z-score [5],PBM binding z-score [6],PBM binding z-score [7],PBM binding z-score [8],PBM binding z-score [9],PBM binding z-score [10]
CAGCCTGGGTCAGGGCCAGTATAGGAGGAACGTT,0.78,0.261,-0.628,0.24,-1.02,2.03,0.871,0.727,-0.545,0.0759
TCGAGTAGGTTAGGGGCATTGAGAATGGCGTCGA,0.089,0.155,-0.182,0.843,-0.13,1.18,0.706,1.97,1.38,1.51
ATACCAAGGTGATCGTTAGGTCGTTGATACTAAC,1.05,0.551,0.24,0.374,-0.0967,0.452,0.242,0.192,-0.144,-0.131
ACTCGGAGGACAAAGGTCAGAGCTACGCCAGTGA,4.09,4.15,1.61,3.4,0.202,4.93,7.6,7.06,5.63,7.83
TCATATAGGTAGAGGTGAAAGTCGAACGATATGA,0.743,0.996,-0.23,0.833,-0.246,2.43,1.96,3.02,3.6,3.28
TTACCAATGTGAGCTGAGGTCGTTGATCCAACTC,0.612,0.222,-0.15,0.408,-0.727,0.851,-0.119,0.638,0.496,0.42
CCTACGGGGCCATCAGGTCATTGATATCAACGTT,2.38,1.72,0.922,1.91,-0.245,2.46,1.25,1.88,0.224,0.958
CCTACTGGGCCAAGGTCATTGAACAGTCAAAGCA,3.08,3.2,0.814,3,-0.34,4.19,4.25,4.55,1.68,3.73
TCTTGTAGATCAGAGGTTAAGAAAGCCGAAGCCT,0.507,1.04,-0.0177,1.4,-0.128,2.87,4.35,5.58,4.79,5.63
TCATATAGATAAATGCTAGGTGAAAGTCCGATCT,0.784,0.813,0.103,0.591,-0.152,0.912,0.876,2.09,3.93,3.03
CAAACTAGGTTACGAAAGGTCAAAGTCGAATGAC,5.93,8.59,8.28,7.69,2.88,6.1,8.03,7.02,4.81,6.47
TATACAGGCTCAAAGGCCAGAGTACGAATGTCGA,-0.0411,0.0342,-0.184,-0.265,-0.0867,0.221,1.03,1.75,0.77,1.4
CCTACTGGGGCATTCAGAGGTCATTGATCATATG,3.08,4.37,6.25,3.91,0.359,4.07,3.34,4.13,1.23,3.12
TCTAGTTGGTCACGGAGGTAACACACGACGGGTA,0.499,0.13,-0.316,0.404,0.515,1.02,1.34,1.92,3.23,2.25
TTACCAAGGCGAAAGGTCGTTGATGCACGCCTTG,1.27,1.41,0.121,1.38,-0.953,3.5,5.49,6.09,5.18,6.24
TCTAGTTTGTCACGGAGGTCACACACGACGGGTA,3.46,3.54,2.3,3.26,1.43,3.88,2.25,3.52,3.81,3.66
TCTCGGAGGACACGAAGGTCAGAGTTTTCCAGAG,1.18,0.932,0.497,1.22,-0.785,1.81,0.436,1.67,2.25,1.87
GCGACTGGGGCATCAGCAGGTTACCATCACTTAA,-0.298,-0.121,-0.321,0.504,-0.992,0.811,0.679,0.547,-0.615,-0.341
CCAGACAGGTGAGAGGTAACTCAGTCTGGTACGC,-0.0103,0.206,-0.48,0.237,-0.589,1.97,2.93,4.15,1.95,3.82
ATCTCTAGGTAACCAAGTTCATTGAATGCCGAAC,0.729,2.12,2.71,1.66,1.1,2.14,1.04,1.24,0.578,0.937
ATCGAAAGGTCGTGAGCTGAGTATACAGAAAGGC,4.79,3.91,0.0249,3.03,0.117,4.86,3.35,4,1.23,2.6
GCTATTAGTTGAAAGGGCATCCGAATGATTCTCG,0.204,0.581,0.00348,0.69,0.0114,2.22,2.35,4.39,2.34,3.96

Sequence,PBM binding z-score [1],PBM binding z-score [2],PBM binding z-score [3],PBM binding z-score [4],PBM binding z-score [5],PBM binding z-score [6],PBM binding z-score [7],PBM binding z-score [8],PBM binding z-score [9],PBM binding z-score [10]
TATACAGGGACAAAGGCCAGAGTACGAATGTCGA,0.545,0.102,0.279,-0.249,0.97,1.19,2.9,3.98,2.12,3.3
CAAACTAGGACACGAAAGGTCAAAGTCGAATGAC,5.33,5.73,6.38,5.43,1.98,5.8,6.54,6.27,3.92,5.63
CCGAGTGGGGCATAAGGTTACCATAAGCCAGCCC,0.498,1.86,-0.512,0.83,-1.04,2.05,2.19,3.09,1.06,2.66
GCGACTGTGGCAAAGCAGGTTACCATAAGGTTGG,-0.28,-0.311,-0.53,-0.511,-1.38,0.3,0.331,-0.377,-0.529,-0.508
AGAATGAGGTTATTAAGATCACGGAATTGCGGTC,1.57,1.78,0.215,1.57,0.0573,3.18,1.99,2.7,0.647,1.6
CGTATTAGTTGACCATAAGGGCAACCGAAGCTCG,0.6,0.437,0.259,0.258,0.134,0.617,0.684,0.523,-0.0743,0.805
CCTACTGGGCCACGAAAGGTCATTGAATCAGTGA,3.69,5.1,4.09,4.26,0.492,4.68,4.56,5.1,2.28,4.03
CGTCCAAGGTCAGAGACGTCAGTGAATGCCGAGT,4.49,2.77,-0.161,1.87,-0.32,3.7,1.97,2.41,0.132,1.48
TCTATTAGTTGATTAAGGCAACCGAAACAGCGGA,0.785,0.541,0.0619,0.645,0.994,0.614,0.172,2.06,3.75,2.99
ACAGACAGGTGATGCAGGTAACTCAGGCTATCAT,-0.0955,-0.176,-0.459,-0.222,-0.442,0.00895,0.577,-0.188,-0.309,-0.256
AGAATGAGGTTACCAAAGATCGGGGAAACGCTTG,1.75,4.95,-0.394,2.39,-0.29,3.28,2.29,2.42,0.813,1.48
CCTACTGGGCCACGAAAGGTCATCGATTCAGTGA,3.74,5.24,4.54,4.28,0.188,5.09,5.36,5.2,2.42,4.73
TCTATTAGTTGCAGGGCAACCGACGAGTCCGTTT,0.562,0.804,0.147,0.702,0.559,0.736,-0.219,1.62,3.41,2.38
GGAACGAGGGCTAAGTTGATAGCATCTGTCGACG,-0.545,-0.626,-0.392,-0.796,-0.848,0.746,1.37,2.81,1.41,2.31
GCGACTGCGGCATCAGCAGGTTACCATAACTTAA,-0.558,-0.742,0.0285,-0.388,-1.12,-0.34,-0.014,-0.695,-0.628,-0.649
GCTCCTAGGTCAGGTTGGTCAGCTAACGGGTACG,1.88,1.13,0.0623,1.09,0.0222,2.12,0.889,1.34,-0.42,0.479
ACTAGCAGGCCAAGTTTGGGTCCCTCAAACAAAG,-0.607,-0.657,-0.583,-0.842,-0.875,-0.286,-0.709,-0.928,-1.06,-1.05
CCTACTGGCCCACGAAAGGTCATTGATTCAGTGA,3.58,4.35,5.66,4.39,0.684,4.2,0.749,2.36,0.593,1.47
ATTTCTAGGTAAAAGTTCAGTGAATCCCGAGGAT,1.14,1.71,1.53,1.49,1.12,5.27,9.08,8.85,8.73,10.6
TCTACTAGTTGAAGGGCAACCGACGAGTCCGTTT,0.338,0.156,-0.296,0.212,-0.37,0.726,0.214,1.58,3.03,2.48
CGAACTAGGTCACAACAGGACAGTGAAGGATGAT,3.29,4.76,0.422,2.17,0.119,4.65,7.81,6.57,3.9,6.22
TCTTGTAGACCAACAGGAGGTTAAGAAAGATCGA,-0.287,1.22,0.0855,0.717,-0.453,1.15,0.068,1.3,2.69,1.81
